From the supplement of paper PMC10338343
± gives the standard deviation.

Legend:
[1] = tested on: MILI (PIWIL2) piRISC loaded with L1MC piRNA (26 nt); assay: pre-steady-state target cleavage rate (min^-1); guide: L1MC piRNA 5'p-UAACUAAAUACUAUGCAAGCUGUAGG; higher = faster piRNA-guided slicing of the target
How it was run: (§1)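 Cleave-'n-Seq used a transcribed, DNA-blocked target RNA library at 0.1 nM and active affinity-purified piRISC with one synthetic guide at 1 nM, with or without 500 nM GTSF1 partner protein, in HEPES–potassium acetate buffer at 33 °C for 0–8 or 0–960 min. Uncleaved targets were sequenced and normalised to depth and to weakly complementary targets, and three trials were pooled with k3 capped at 0.0001 min^-1. The pre-steady-state cleavage rate was estimated by a burst-and-steady-state fit.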

[2] = tested on: EfPiwi piRISC loaded with L1MC piRNA (26 nt); assay: pre-steady-state target cleavage rate (min^-1); auxiliary factor: 500 nM Ephydatia muelleri Gtsf1; guide: L1MC piRNA 5'p-UAACUAAAUACUAUGCAAGCUGUAGG; MIWI and MILI are mouse PIWI proteins and EfPiwi is from a freshwater sponge; tags in brackets are library labels; higher = faster piRNA-guided slicing of the target
How it was run: as §1

[3] = auxiliary factor: 500 nM mouse GTSF1
[4] = auxiliary factor: none (no GTSF1)

Sequence | pre-steady-state target cleavage rate [1, 3] | pre-steady-state target cleavage rate [2] | pre-steady-state target cleavage rate [1, 4]
UCCUCCUACACCUUGCAUAGUAUUUACAAA | 0.127 ± 0.032 | 0.00304 ± 0.0025 | 
UCCUGGAACAGCUUGGAUAGUUUUUAGUUA | 0.0453 ± 0.0097 | 0.00298 ± 0.0022 | 
UCCUGCUACAGCUUGCAUAGUAUUAUGUUA | 0.231 ± 0.047 | 0.00406 ± 0.002 | 
UCCUCGAUCAGCUUGCAUAGUAUUUACAAA | 0.135 ± 0.026 | 0.00554 ± 0.003 | 
UCCUGCUACAGCUUGCAUAGUAAUUAGAAA | 0.0259 ± 0.0091 | 0.00362 ± 0.0016 | 
UCCUCGAACAGCUUGCAUAGUAUUUACAAA | 0.0992 ± 0.021 | 0.00433 ± 0.0025 | 
UCCUGGUACUGCUUGCAUAGUAUUUACAAA | 0.00977 ± 0.0049 | 0.00278 ± 0.0027 | 
UCCUGGAUGAGCUUGCAUAGUAUUUAGUCUA | 0.0419 ± 0.013 | 0.00413 ± 0.0026 | 
UCCUGCUACAGCUAGCAUAGUAUUUACUUA | 0.351 ± 0.051 | 0.00364 ± 0.0025 | 
UCCUGGUACAGCUUGCAUAGUAUUUACAUA | 0.0411 ± 0.014 | 0.0038 ± 0.0029 | 
UCCUGGAUCAGGUUGCAUAGUAUUUAGAAA | 0.185 ± 0.029 | 0.00341 ± 0.0019 | 
UCCUGCUACACCUUGCAUAGUAUUUUGUUA | 0.1 ± 0.032 | 0.00317 ± 0.0023 | 
UCCUGCUACAGCUUGCAUUGUAUUUAGAUA | 0.106 ± 0.017 | 0.00283 ± 0.0018 | 
UCCUGCUACAGCUUGCAUAGAAUUUAGUAA | 0.237 ± 0.062 | 0.00358 ± 0.0016 | 
UCCUGCUACAGCUUGCAUAGUUUUAGUUA | 0.0113 ± 0.0045 | 0.00248 ± 0.0013 | 
UCCUGCUAGAGCUUGCAUACUAUUUAGUUA | 0.0842 ± 0.018 | 0.00515 ± 0.0018 | 
UCCUGCUACAGCUUGCAUAGUAUUUAGUGUA | 0.244 ± 0.048 | 0.00597 ± 0.0021 | 
UCCUGCUACAGCUUGCAUAGUAUUUUCUUA | 0.0484 ± 0.01 | 0.00359 ± 0.002 | 
UCCUGGAUGAGCUUGCAAUAGUAUUUAGUUA | 0.00505 ± 0.0031 | 0.00597 ± 0.003 | 
UCCUGGAUGAGCUUCCAUAGUAUUUAGUAA | 0.0143 ± 0.0073 | 0.00253 ± 0.0019 | 
UCCUCCUAGAGCUUGCAUACUAUUUAGUUA | 0.101 ± 0.018 | 0.00855 ± 0.0026 | 
UCCUCCUAGAGCUUGCAUAGAAUUUAGUUA | 0.0513 ± 0.0099 | 0.00468 ± 0.0013 | 
UCCUCCUACACGUUGCAUAGUAUUUAGAAA | 0.161 ± 0.029 | 0.00396 ± 0.003 | 
UCCUGGAACAGCUUGCAUAGUAAUUAGUAA | 0.108 ± 0.015 | 0.00418 ± 0.0019 | 
UCCUCCUACAGCUUGCAUAGUUUAUAGUUA | 0.0469 ± 0.011 | 0.00613 ± 0.0033 | 
UCCUGGAUGUGCUUGACAUAGUAUUUAGUUA | 0.0338 ± 0.009 | 0.0797 ± 0.03 | 
UCCUGCUACAGCUUGCAUAGUAUUUACUAA | 0.112 ± 0.024 | 0.0025 ± 0.0024 | 

Sequence | pre-steady-state target cleavage rate [1, 3] | pre-steady-state target cleavage rate [2] | pre-steady-state target cleavage rate [1, 4]
UCCUGCUACAGCUAGCAUAGUAUUAAGUUA | 0.3 ± 0.032 | 0.00662 ± 0.0026 | 
UCCUCCUACAGCUUGCAUAGUAAAUACAAA | 0.0608 ± 0.018 | 0.00363 ± 0.003 | 
UCCUGGAACAGCUUGCCAUAGUAUUUAGUUA | 0.163 ± 0.018 | 0.0042 ± 0.0019 | 
UCCUGGAUCAGCUUGCAAAGUAUUUACAAA | 0.0432 ± 0.012 | 0.00563 ± 0.0037 | 
UCCUGGUACAGCUUGCUAUAGUAUUUAGUUA | 0.0224 ± 0.009 | 0.00339 ± 0.0031 | 
UCCUGGAACAGCUUGCAUAGUAUUUUCUUA | 0.0439 ± 0.014 | 0.00388 ± 0.0027 | 
UCCUGGUACAGCUUGCAUAGUAAAUAGUUA | 0.238 ± 0.038 | 0.00642 ± 0.0025 | 
UCCUGGUACAGCUUGCAUAGUAAUUAGUAA | 0.212 ± 0.037 | 0.00568 ± 0.0029 | 
UCCUGGAUGUCGAACGUUAGUAUUUUCAAA [g6:g13:cont:t1A] |  | < 0.0001 | < 0.0001
UCCUGGAACAGCUUGCAUAGUUUUUUGUUA | 0.0493 ± 0.014 | 0.00325 ± 0.0013 | 
UCCUGCUACAGCUUGCAUAGUAUUAAGAUA | 0.019 ± 0.0078 | 0.00501 ± 0.0016 | 
UCCUGCUACAGCUUGCAAUAGUAUUUAGUUA | 0.0355 ± 0.0093 | 0.006 ± 0.0018 | 
UCCUGGAUGUCGAAGGAAAGUAUUUAGUUA |  | < 0.0001 | < 0.0001
UCCUGCUACAGCUUGCAUACUAUUUUGUUA | 0.0252 ± 0.0096 | 0.00432 ± 0.0019 | 
UCCUGGAACAGCUUGCUUAGUAUUAAGUUA | 0.179 ± 0.026 | 0.00237 ± 0.002 | 
UCCUGCAACAGCUUGCAUAGUAUUUUCAAA | 0.104 ± 0.027 | 0.00269 ± 0.0017 | 
UCCUGGUACUCCUUGCAUAGUAUUUAGUAA | 0.131 ± 0.032 | 0.00302 ± 0.002 | 
UCCUGGAUGUCGAACCAUAGUAUUUAGGUA |  | < 0.0001 | < 0.0001
UCCUGCUACAGCUUGCAUAGUAAAAAGUUA | 0.214 ± 0.036 | 0.00305 ± 0.0016 | 
UCCUGGAACACGAUGCAUAGUAUUUACAAA | 0.0623 ± 0.018 | 0.00408 ± 0.0037 | 
UCCUGGAACAGCUUGCUAUAGUAUUUAGUUA | 0.028 ± 0.0077 | 0.00682 ± 0.0023 | 
UCCUGGAACUGCUUGCAUAGUAUUUAGAUA | 0.123 ± 0.023 | 0.00297 ± 0.002 | 
UCCUCCUAGAGCUUGCAUAGUUUUUAGUUA | 0.0719 ± 0.011 | 0.00428 ± 0.0017 | 
UCCUGGUACAGCUUGCAUAGUAAUUAGAUA |  | 0.00477 ± 0.0031 | 0.00338 ± 0.0033
UCCUGCUACAGCUAGCAUAGAAUUUAGUUA | 0.0821 ± 0.018 | 0.00327 ± 0.0022 | 
UCCUCGAACAGCUUGCAUAGUAUUUUCAAA | 0.102 ± 0.021 | 0.00321 ± 0.0022 | 
UCCUGGAACAGCUUGCGAUAGUAUUUAGUUA | 0.00418 ± 0.0033 | 0.00523 ± 0.0018 | 
